# In the library only some 4.1% were active in any assay of this set; here they are far more common.
# ssDAF-12 act – activators of S. stercoralis DAF-12 nuclear receptor; HEK293 ssDAF-12/GRIP1 lit1-tk-luc reporter, luminescence; % of 3 µM dafachronic acid response; 370,000 compounds, 1% hits; activation, % at 6.8 µM;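 active means activation above the mean over all tested compounds plus 3 SD, cut at about 0.9% in these data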;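 further: 0% = DMSO-only wells and 100% = 3 µM delta7-dafachronic acid wells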
# DAX1 inh-1 – blocks DAX1 repression of SF-1 activated StAR promoter. HEK293T StAR-luciferase reporter, SF-1/DAX-1 repression relief. inhibition, % at 6.8 µM. 370,000 compounds, 1.1% hits;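 active means inhibition above the mean over all tested compounds plus 3 SD, cut at about 3.6% in these data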;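 further: 0% = DAX-1 cells with DMSO and 100% = cells lacking DAX-1 with DMSO; higher inhibition means more luminescence from relief of DAX-1 repression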
# hgDAF12 agonist – hgDAF-12 agonism, primary luciferase screen. activation, % at 6.8 µM. HEK293 GAL4-hgDAF12 UAS-luciferase reporter, agonist luminescence; normalized to butyrate control. 370,000 compounds, 1.8% hits;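 active means activation above a cutoff set at the mean of all screened compounds plus 3 SD, cut at about 10% in these data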;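 further: 0% = DMSO wells and 100% = sodium butyrate wells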
# hcDAF12 agonist – activators of H. contortus DAF-12 nuclear receptor; HEK293 hcDAF-12 lit1-tk-luc reporter, luminescence; 0% DMSO, 100% Δ7-dafachronic acid; activation, % at 6.8 µM; 370,000 compounds, 1.4% hits; AID 652067;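 active means activation above the mean of all tested compounds plus 3 SD, cut at about 5.5% in these data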;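 further: 100% = response to 3 µM Δ7-dafachronic acid high control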
# DAX1 inh-2 – inhibits human nuclear receptor DAX1. HEK293 Gal4-DAX1 luciferase reporter, luminescence. inhibition, % at 6.75 µM. 340,000 compounds, 0.99% hits;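 active means inhibition above the mean over all tested compounds plus 3 SD, cut at about 4.2% in these data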;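 further: 0% = DAX1-transfected cells with DMSO and 100% = empty-vector control cells with DMSO; inhibition shows as a rise in luminescence from relieved DAX1 repression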
# Target sequence (P51843 207-470 limits assumed): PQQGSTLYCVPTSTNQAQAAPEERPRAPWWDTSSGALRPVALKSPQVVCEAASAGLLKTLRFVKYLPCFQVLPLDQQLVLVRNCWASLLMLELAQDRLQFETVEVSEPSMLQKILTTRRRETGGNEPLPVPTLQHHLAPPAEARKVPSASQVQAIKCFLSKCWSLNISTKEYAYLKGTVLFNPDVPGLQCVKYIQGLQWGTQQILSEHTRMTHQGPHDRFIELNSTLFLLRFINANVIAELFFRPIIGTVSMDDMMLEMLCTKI
# * = called active by the depositor; . = no result given.
SMILES,ssDAF-12 act,DAX1 inh-1,hgDAF12 agonist,hcDAF12 agonist,DAX1 inh-2
COc1ccc(NC(=O)c2c(C)nn(-c3ccccc3)c2Cl)cc1,-1,0,2,1,5.1*
O=C(Cc1ccccc1)NC1CCCCN(Cc2cccc(Cl)c2)C1=O (stereo not given),-2,1,3,-2,.
C[C@@H]1OC(C2CCCCC2)N(C)[C@H]2C[C@H]3c4[nH]c5c(-c6ccc7c(c6)OCO7)cccc5c4CCN3C[C@@H]12 (stereo not given in full),-1,1,3,-1,.
Brc1cccc(C2Nc3cccc4cccc(c34)N2)c1,0,0,2,2,5.2*
CCOC(=O)c1sc(=NC(=O)c2c(F)cccc2F)n(C)c1C,-1,3,3,0,0
CCN1CCN(C(=O)/C=C/c2ccc(C(C)C)cc2)CC1,-1,0,1,-1,0
S=C(Nc1cccc(Cl)c1)OC1CCC12CCC(c1ccccc1)CC2 (stereo not given),-2,-1,-2,3,.
O=C(/C=C/c1cccs1)Nc1nncs1,-1,1,9,0,2
CN(Cc1ccccc1)C(=O)OCc1cn(Cc2c(F)cccc2F)nn1,-1,0,-1,-3,.
CC(=O)c1sc(NC(=O)c2ccc(C)c(C)c2)nc1C,-1,2,13*,2,6.2*
O=C(/C=C/c1ccc(F)cc1)NC(=S)Nc1ccccc1O,-1,0,3,-1,0
CCN(CC)CCn1c(NC(=O)c2ccc(Cl)cc2)nc2ccccc21,1.0*,1,4,5.7*,0
Cc1ccc(C(=O)/C=C2\NCCNC2=O)cc1,0,3.8*,13*,3,2
Cc1cc(C)c(C)c(S(=O)(=O)Nc2ccccc2C(=O)O)c1C,-1,0,-2,1,4.9*
O=C(Nc1ccccn1)c1ccc(S(=O)(=O)N2CCCCCC2)cc1,0,4.3*,8,0,1
O=[N+]([O-])c1ccc(NCc2ccncc2)cc1,-1,-1,-1,-1,4.6*
COC(=O)c1ccccc1S(=O)(=O)N1CCC(C(=O)NCC2CCCO2)CC1 (stereo not given),0,1,0,-1,4.3*
O=C(CSc1nnc(-c2ccncc2)n1-c1ccccc1)Nc1ccc2c(c1)OCCO2,-1,0,-4,0,.
O=C(NCC(c1ccco1)N1CCCC1)c1cc2ccccc2s1 (stereo not given),0.9*,1,3,1,1
Cc1ccc2oc(C(=O)N(C)Cc3ccon3)c(C)c2c1,0,2,10,6.5*,3
CSCCCNC(=O)Cn1nc(Cc2ccncc2)c2ccccc2c1=O,-1,0,0,0,.
C=C(C)c1cccc(C(C)(C)NC(=O)Nc2nncs2)c1,-1,0,-2,-2,4.8*
Nc1nc2n[nH]nc2c(=O)[nH]1,1.5*,0,1,2,2
C#CCNC(=O)C[C@H]1C[C@@]2(C(=O)OC)C(=C[C@H](C3CCCC3)O[C@@H]2C)N(Cc2cccc3ccccc23)C1=O,-1,-1,0,0,.
COc1ccc(N2C(=O)C3C(c4ccc(OC)cc4O)NC(Cc4ccccc4)(C(=O)O)C3C2=O)cc1 (stereo not given),0,0,2,0,7.6*
SMILES,ssDAF-12 act,DAX1 inh-1,hgDAF12 agonist,hcDAF12 agonist,DAX1 inh-2
CCc1cccc(NC(=O)Cn2c3[n+](c4ccc(C(F)(F)F)cc42)CCCCC3)c1,-1,0,-5,0,-1
COC(=O)[C@@]12CCCCC3=C1N(CCC3)C(=O)[C@H]2CC(=O)N1CCOCC1,-1,-1,0,-3,.
COc1ccc(NC(=O)c2cc(C(C)C)on2)cc1OC,-1,0,3,0,5.0*
COc1ccc(NC(=O)C2=C(C)NC(=S)NC2c2ccc(O)c(OC)c2)cc1 (stereo not given),-1,0,5,0,0
COc1cc2c(NCCCCCCO[N+](=O)[O-])ncnc2c(OC)c1OC,-1,-4,-5,-2,.
Cc1ccc(OC(=O)c2sc(Cl)nc2C)cc1C,-1,0,-2,-1,4.3*
Cc1cccc(-c2cccc3c4c([nH]c23)[C@@H]2C[C@H]3[C@@H](C(=O)N2CC4)[C@H](C)ON3C)c1,-1,-1,-1,-3,.
COc1ccc(Cc2c(-c3ccc(C)cc3)nc3c(C)cc(Br)cn23)c(C)c1,1.1*,0,3,3,.
CSCc1ccc(C(=O)OCc2nc3ccccc3s2)o1,0,1,12*,6.2*,1
COc1ccc(Cc2c(-c3ccccc3)nc3ccc(Br)cn23)c(C)c1,0,1,13*,1,.
Cc1cccc(-c2cccc3c4c([nH]c23)[C@@H]2C[C@H](N(C)C(=O)c3ccco3)[C@H]([C@H](C)O)C(=O)N2CC4)c1,-2,-1,0,-3,.
Cc1ccc(CN2CCCCC(NC(=O)c3ccc(-c4ccccc4)cc3)C2=O)cc1 (stereo not given),-2,-4,0,-4,.
Cc1ccsc1/C=N/Nc1ncc(Cl)cc1Cl,0,3,11*,4,1
COc1ccc(C2c3c(oc4ccccc4c3=O)C(=O)N2c2ccc(C)cn2)cc1OC (stereo not given),-1,1,-1,-1,5.0*
O=C(O)c1cc(NC(=O)c2ccc(Cl)c([N+](=O)[O-])c2)cc(C(=O)O)c1,-1,1,0,0,1
Cn1c(N)c(C(=O)/C=C/c2ccccc2)c(=O)[nH]c1=O,1.1*,1,9,3,2
O=C(CCNC(=O)c1ccccc1)N=Nc1c(O)[nH]c2ccccc12,21*,1,-2,1,.
Cc1cc(C(=O)NCC2CCCO2)sc1C (stereo not given),-1,3,2,-1,0
Cc1ccc(NC(=O)OC2CC3CC2[C@H]2CCCCN2C3)cc1C (stereo not given in full),-1,0,7,0,.
CCCCCCCCN1C(=O)[C@@H](CC(=O)N2CCCCC2)C[C@@]2(C(=O)OC)C1=C[C@H](COCc1ccccc1)O[C@@H]2C,-1,0,1,5.8*,.
COc1ccc(C2CC(c3cccs3)=NN2C(=O)CN2CCCCC2)cc1 (stereo not given),3.1*,0,2,0,.
O=C(/C=C/c1ccc([N+](=O)[O-])cc1)N1CCN(c2ccccc2F)CC1,-1,1,3,0,5.2*
CC(=O)c1sc(NC(=O)COc2ccccc2)nc1C,0,2,10,2,4.5*
Cc1ccccc1NC(=O)[C@@H]1CCCN1S(=O)(=O)c1cccc2cccnc12,-1,.,-1,-2,.
COC(=O)[C@H](C)NC(=O)C(Cc1ccc2c(c1)OCO2)NC(C)=O (stereo not given in full),0,0,0,-2,.
CCN(CC(=O)Nc1ccc2c(c1)OCCO2)C(=O)/C=C/c1cccc(OC)c1OC,0,2,5,1,2
COc1ccc(-c2cc(C(=O)Nc3ccc(C(N)=O)cc3)c3ccccc3n2)cc1,-1,1,11*,1,0
COCCCN1C(=O)[C@H](CC(=O)N2CCC(c3ccccc3)CC2)[C@]2(C(=O)OC)CCCCC=C12,0,0,5,-2,.
O=C(C1CCN(c2cncnc2)CC1)N1CCOCC1,0,-1,3,0,.
CC1CCN(C(=O)COc2ccc3ccccc3c2Br)CC1,0,4.2*,1,0,1

# Assay outcomes (PubChem)
